In the library only some 0.43% were active in any assay of this set; here they are far more common.
GAA inh = inhibitors of human lysosomal alpha-glucosidase; P10253; purified human GAA, 4-MU-alpha-glucoside fluorescence; Potency, µM (doses to about 76.9 µM), for the others: top-dose activity change, negative = inhibition, most hits filed as inhibitors; 200,000 compounds, 0.005% hits;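 further: potency means the concentration at half of the fitted maximal effect; plate controls were uninhibited enzyme wells for no effect and no-enzyme background for full effect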
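Endpoint fluorogenic read: 20 min room-temperature reaction of 4 nM human alpha-glucosidase with 400 uM 4-methylumbelliferyl-alpha-D-pyranoside, pH 5.0, quenched with 1M NaOH/1M glycine pH 10. AC50 from Hill modeling.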
aGlu spleen mod = lysosomal alpha-glucosidase (human) modulation; 240,000 compounds, 0.006% hits; P10253; Potency, µM (titrated, usually from 79.9 µM), for inactives: at the highest dose activity change, negative = inhibition, actives largely listed as inhibitors; human spleen homogenate, 4-MU-alpha-glucoside fluorescence;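 further: potency means the concentration at half of the fitted maximal effect; 0% = enzyme with vehicle and -100% = no enzyme basal signal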
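Enzyme source: human spleen homogenate, 1 ug/well. Buffer 50 mM citric acid/K phosphate pH 5.0, 0.01% Tween-20. 4-MU-alpha-glucoside 1 mM; 37 C x 40 min; NaOH/glycine stop; fluorescence.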
GLA spleen mod = inhibitors or activators of human alpha-galactosidase in spleen homogenate. human spleen homogenate, 4MU-alpha-Gal fluorescence, 40 min. Potency, µM (series often up to 80 µM), inactives show at the highest dose activity change, negative = inhibition, usual class: inhibitors. 240,000 compounds, 0.008% hits;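 further: potency means the concentration at half of the fitted maximal effect; 0% = enzyme with vehicle and -100% = no enzyme basal signal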
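Human spleen homogenate (1 ug) was the enzyme source, with 4-methylumbelliferyl-alpha-D-galactopyranoside (1 mM final) in pH 5.0 citrate buffer with 0.01% Tween-20. Compounds were titrated; after 40 min at 37C, NaOH/glycine stop, 4-MU fluorescence read; AC50 from Hill fits.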
GAA glycogen mod = alters human alpha-glucosidase cleavage of glycogen; P10253; recombinant GAA, glycogen substrate, Amplex Red glucose oxidase fluorescence; Potency, µM (highest dose often 76.4 µM), for inactives: at the highest dose activity change, negative = inhibition, actives largely listed as inhibitors; 300,000 compounds, 0.38% hits; AID 2100;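 further: potency means the concentration at half of the fitted maximal effect; 0% = full enzyme reaction and -100% = no-enzyme basal signal; the screen sought inhibitors and activators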
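Natural-substrate format: glycogen cleavage by 4 nM human enzyme, glucose read by Amplex Red coupling (Ex 573, Em 610 nm). Normalized to enzyme and no-enzyme controls.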
N370S GC mod = inhibitors or activators of N370S glucocerebrosidase for Gaucher disease; N370S GC spleen homogenate, 4MU-glucoside fluorescence; Potency, µM (top dose mostly 59.4 µM), inactives show top-dose activity change, negative = inhibition, hits mostly inhibitors; 330,000 compounds, 0.092% hits; AID 2101;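 further: potency means the concentration at half of the fitted maximal effect; 0% = full enzyme activity and -100% = no enzyme basal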
GLA inh pH 4.5 = inhibitors of human alpha-galactosidase A at pH 4.5; P06280; purified enzyme, 4-MU-alpha-Gal fluorescence, pH 4.5; activity change, negative = inhibition, % at 105 µM; 230,000 tested, under 10 active; AID 1467;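 further: 0% = full activity with enzyme and -100% = basal without enzyme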
Target sequence (P06280 whole entry, looked up): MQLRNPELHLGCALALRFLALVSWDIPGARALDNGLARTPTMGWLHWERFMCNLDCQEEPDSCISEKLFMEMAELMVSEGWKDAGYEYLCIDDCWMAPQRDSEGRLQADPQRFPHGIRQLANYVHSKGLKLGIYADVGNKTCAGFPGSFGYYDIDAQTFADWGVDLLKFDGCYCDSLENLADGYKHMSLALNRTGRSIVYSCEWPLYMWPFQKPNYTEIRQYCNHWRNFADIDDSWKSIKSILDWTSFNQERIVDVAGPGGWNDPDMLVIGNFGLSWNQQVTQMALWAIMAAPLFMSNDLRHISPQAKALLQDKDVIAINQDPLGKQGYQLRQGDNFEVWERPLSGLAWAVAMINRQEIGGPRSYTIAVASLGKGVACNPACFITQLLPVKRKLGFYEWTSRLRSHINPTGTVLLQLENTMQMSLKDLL
Numbers without * were called inactive; u = inconclusive; x = not tested or not shown; ! = not confirmed by another sample; [ ] = remark or other dose. The call rests on the fitted dose curve; in most records, active means well fitted curve in the direction sought with a large enough effect; inconclusive means small, poorly fitted or top-dose-only effect, or another doubt; inactive means no such curve, though single readings can be large; an effect the other way counts as inactive or inconclusive.

SMILES | GAA inh | aGlu spleen mod | GLA spleen mod | GAA glycogen mod | N370S GC mod | GLA inh pH 4.5
CCn1cnc2cc(NCc3cccc(OC)c3O)ccc21 | 1% | -5% | -8% | 16µM* | 17% | 1
CCOc1ccc(N(CC(=O)NCc2ccc(C)cc2)S(=O)(=O)c2c(C)[nH]c(=O)[nH]c2=O)cc1 | x | x | x | -5%[76.3 µM] | u | x
Cc1ccc2oc(=O)c(/C=C(\O)c3ccco3)nc2c1 | x | 3% | -2% | u | -17% | -8
CCN(C(=O)c1c(C)cc(=O)oc1C)c1ccc2c(c1)OCO2 | 0% | -6% | -17% | 2% | 6% | -6
Cc1c(NC(=O)CN2CCN(c3ccc([N+](=O)[O-])cc3)CC2)c(=O)n(-c2ccccc2)n1C | -4% | -9% | -3% | 3% | -12% | -10
O=C(O)c1cc(NCc2ccc3c(c2)OCO3)ccc1N1CCOCC1 | -1% | 5% | 8% | 5µM* | -9% | 5
O=C(NCc1ccccn1)C(=O)NN=C1CCCCCCC1 | -8% | 2% | 2% | 32µM* | 9% | -5[21.1 µM]
NC(=NCc1ccccc1)NC(=O)c1nc(Cl)c(N)nc1N | x | 8.9µM*! | u | x | u | 10
Cc1cc(NS(=O)(=O)c2ccccc2)c(C)c(Cl)c1O | -1% | 8% | 0% | 45µM* | 3% | 0
O=C(CN1C(=O)CCC1=O)NNc1ccc2ccccc2c1 | 6% | 5% | -9% | 11µM* | -16% | 6
COc1cc(/C=N/NC(=O)NC2CCCCC2)cc(OC)c1O | x | -1% | -4% | -9% | 7% | -10
O=S(=O)(O)c1ccc2c(c1)-c1nc-2nc2[nH]c(nc3nc(nc4[nH]c(n1)c1ccc(S(=O)(=O)O)cc41)-c1ccc(S(=O)(=O)O)cc1-3)c1ccc(S(=O)(=O)O)cc21 | x | 1% | -10% | x | -3% | x
O=C(NC(NC(=S)Nc1ccc(F)c([N+](=O)[O-])c1)C(Cl)(Cl)Cl)C(c1ccccc1)c1ccccc1 (stereo unspecified) | x | -17% | -7% | x | -19% | x
Fc1ccc(/C=N/Nc2nccnc2Cl)cc1 | x | x | x | -2%[76.3 µM] | -14% | x
Cc1[nH]c2ccccc2c1C(O)CN1CCN(c2cccc(C(F)(F)F)c2)CC1 (stereo unspecified) | u | -6% | 28µM* | -17% | u | u
CCOc1ccc(N(CC(=O)Nc2ccc(C)c(C)c2)S(=O)(=O)c2c(C)[nH]c(=O)[nH]c2=O)cc1 | x | 2% | 1% | -11% | 7.1µM* | -9
O=C(NCc1ccc(F)cc1)c1ccc(NC(=O)N2CC3CCCN3c3ccccc32)cc1 (stereo unspecified) | x | x | x | 16µM* | x | x
COC(=O)C(NC(C)=O)(Nc1sc2c(c1C(N)=O)CCCC2)C(F)(F)F (stereo unspecified) | 1% | -4% | 5% | 20µM* | 6% | -4
O=C1CCc2cc(S(=O)(=O)N3CCN(c4cccc(C(F)(F)F)c4)CC3)ccc2N1 | -4% | -3% | 4% | -5% | 4% | -22
Cc1ccc(NS(=O)(=O)c2ccc(N3CCN(c4ccc(O)cc4)CC3)c([N+](=O)[O-])c2)c(C)c1 | -4% | 1% | 4% | u | 14µM* | -8
CC(=O)c1ccc(NC(=O)COc2ccccc2-c2nc(C(C)C)no2)cc1 | x | x | x | -10%[76.3 µM] | x | x
O=C(Nc1ccc(OCC(=O)N2CCN(S(=O)(=O)c3ccccc3)CC2)cc1)c1ccco1 | 28µM* | u | -9% | -24% | x | -4
Cc1ccc2nc(-c3ccc(SCC(=O)N4CCc5ccccc54)nc3)[nH]c2c1 | 4% | -3% | 4% | -6% | 3.2µM* | -4
CCOc1ccc(NC(=O)N2CCC(CN3CCc4ccccc4C3)CC2)cc1 | x | x | x | 50µM* | x | x
Cc1c(NC(=O)CN2CCN(c3ccc(O)cc3)CC2)c(=O)n(-c2ccccc2)n1C | 2% | 6% | 0% | 4µM* | -3% | -19
SMILES | GAA inh | aGlu spleen mod | GLA spleen mod | GAA glycogen mod | N370S GC mod | GLA inh pH 4.5
Cc1nc2ncccn2c1-c1csc(Nc2ccc(O)cc2)n1 | -4% | 0% | -1% | 22µM* | -2% | -3
Cc1cc(-c2ccc(N=Nc3ccc4c(S(=O)(=O)O)cc(S(=O)(=O)O)c(N)c4c3O)c(C)c2)ccc1N=Nc1ccc2c(S(=O)(=O)O)cc(S(=O)(=O)O)c(N)c2c1O | x | 1% | 10% | x | -18% | -8
CC1OC(OCC2OC(Oc3cc(O)c4c(c3)OC(c3ccc(O)cc3)CC4=O)C(O)C(O)C2O)C(O)C(O)C1O (stereo unspecified) | x | -1% | 15% | x | -6% | x
CC(C)c1ccc(Nc2c(-c3ccccn3)nc3ccccn23)cc1 | x | x | x | 5.6µM* | x | x
Oc1ccc(Nc2ncnc3ccccc23)cc1 | x | x | x | 22µM* | -13% | x
COc1ccc2c(c1)c(/C=N/Nc1nc3ccccc3[nH]1)c(C)n2C | u | -7% | -5% | 28µM* | u | -16
Cc1noc(C)c1-c1ccc2ncnc(NCc3cccc(C(F)(F)F)c3)c2c1 | x | 3% | 0% | x | 3% | x
Cn1cnc([N+](=O)[O-])c1Nc1ccc(O)cc1 | u | -9% | 3% | 28µM* | 18% | -8
Cc1ccc(C(C(=O)NC(C)(C)C)N(Cc2ccco2)C(=O)Cn2nnc(-c3cccs3)n2)cc1 (stereo unspecified) | -4% | 4% | 10% | 6% | 4% | -2
Oc1ccc(/C=N/N2CCN(c3ccccn3)CC2)cc1 | x | -3% | -5% | 11µM* | 3% | 4
Nc1ccccc1NC(=O)c1ccc(CNC(=O)OCc2cccnc2)cc1 | x | 2% | -4% | x | 1% | x
CC1CC=CC2C1C(=O)N(Cc1ccccc1)C2c1ccc2ccccc2c1Br (stereo unspecified) | x | -3% | -3% | x | 5% | x
NC(=Nc1ccccc1)NC(=O)c1nc(Cl)c(N)nc1N | x | -2% | 0% | x | 2% | -2
CC1CCCC(NC(=O)Nc2cccs2)C1C (stereo unspecified) | -22% | -8% | 2% | 14µM* | 9% | 4
Fc1ccc(CNc2nc(-c3ccccc3)nc3ccccc23)cc1 | -3% | -11% | -4% | -8% | 14µM* | -1
CCOc1ccc(OCC)c(S(=O)(=O)NNC(=O)c2c(C)nc3ccccn23)c1 | -3% | -8% | 0% | 8% | -1% | -8
OC[C@@H](O)C(O)[C@H](O)[C@H](O)CO (stereo partly specified) | x | -2% | 7% | x | -6% | x
Cc1cccc(NC(=S)N(CCCN2CCOCC2)Cc2cn(C)c3ccccc23)c1 | 0% | -8% | -7% | 6% | 7.9µM* | 5
Oc1ccc(N2CCN(c3nc(-c4cccs4)nc4ccccc34)CC2)cc1 | x | -6% | -5% | 25µM* | u | 4
CC(CCc1ccccc1)NC(=O)CN1CCN(c2ccc(O)cc2)CC1 (stereo unspecified) | u | 0% | -5% | 4.4µM* | -3% | 1
Cc1ccc2nc(-c3ccc(SCC(=O)O)nc3)[nH]c2c1 | 3% | -1% | 4% | 3% | 14% | -3
Cc1ccc(S(=O)(=O)N2CCN(C(=O)N(c3ccccc3)c3ccccc3)CC2)cc1 | 25µM* | -27% | -17% | u | x | 0
CCC[C@H](NC(=O)[C@H](CC(C)C)N(C)C(=O)CNC(=O)[C@@H](NC(=O)[C@H](Cc1ccccc1)NC(=O)[C@H](CCCCN)NC(=O)[C@@H](N)CC(=O)O)C(C)C)C(N)=O | x | -3% | -5% | x | -5% | x

Compound activity (PubChem BioAssay)
